In PubChem BioAssay (Tox21):
Where “and” joins values, the source holds several entries; their conditions need not be identical. Equal values may be shown once. Some compounds were tested as several samples or in several runs, with calls that do not always agree. Calls of active or inactive are those of the source. Entries that show only a call come without a potency. Unless noted, the call rests on the fitted dose curve; in most records, active means well fitted curve in the direction sought with a large enough effect in the repeat runs; inconclusive means weak or mixed curves; inactive means no such curve, though single readings can be large; an effect the other way counts as inactive or inconclusive.

Experiments:
[1] = qHTS assay to identify small molecule antagonists of the glucocorticoid receptor (GR) signaling pathway - cell viability counter screen (AID 720693); further: nearly all actives have a fitted effect of over 55% in size
[2] = qHTS assay for identifying genotoxic compounds that show differential cytotoxicity against isogenic chicken DT40 cell lines with known DNA damage response pathways - wild type cell line (AID 743012); further: nearly all actives have a fitted effect of over 60% in size; further: potency means the concentration at half of the fitted maximal effect
Procedure, shortened: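 300 wt DT40 cells/well; cpd (DMSO) pintool-transferred after ~0.5 h at 37 C/5% CO2; 40 h incubation; CellTiter-Glo added, 30 min RT; luminescence read.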

[3] = qHTS assay for identifying genotoxic compounds that show differential cytotoxicity against isogenic chicken DT40 cell lines with known DNA damage response pathways - Rev3 mutant cell line (AID 743014); further: nearly all actives have a fitted effect of over 55% in size
[4] = qHTS assay for identifying genotoxic compounds that show differential cytotoxicity against isogenic chicken DT40 cell lines with known DNA damage response pathways - Rad54/Ku70 mutant cell line (AID 743015); further: nearly all actives have a fitted effect of over 60% in size; further: potency means the concentration at half of the fitted maximal effect
[5] = target: Androgen receptor (Homo sapiens) (UniProt P10275); test: qHTS assay to identify small molecule antagonists of the androgen receptor (AR) signaling pathway (AID 743035; active means well fitted inhibition curve with a large enough effect in the signal ratio in the repeat runs, not every such curve was filed as active; inconclusive means weak or mixed curves, or effect the other way; inactive means no such curve, though single readings can be large or run the other way; the % refers to the signal ratio)
Sequence of Androgen receptor (Homo sapiens) (P10275 whole entry, looked up): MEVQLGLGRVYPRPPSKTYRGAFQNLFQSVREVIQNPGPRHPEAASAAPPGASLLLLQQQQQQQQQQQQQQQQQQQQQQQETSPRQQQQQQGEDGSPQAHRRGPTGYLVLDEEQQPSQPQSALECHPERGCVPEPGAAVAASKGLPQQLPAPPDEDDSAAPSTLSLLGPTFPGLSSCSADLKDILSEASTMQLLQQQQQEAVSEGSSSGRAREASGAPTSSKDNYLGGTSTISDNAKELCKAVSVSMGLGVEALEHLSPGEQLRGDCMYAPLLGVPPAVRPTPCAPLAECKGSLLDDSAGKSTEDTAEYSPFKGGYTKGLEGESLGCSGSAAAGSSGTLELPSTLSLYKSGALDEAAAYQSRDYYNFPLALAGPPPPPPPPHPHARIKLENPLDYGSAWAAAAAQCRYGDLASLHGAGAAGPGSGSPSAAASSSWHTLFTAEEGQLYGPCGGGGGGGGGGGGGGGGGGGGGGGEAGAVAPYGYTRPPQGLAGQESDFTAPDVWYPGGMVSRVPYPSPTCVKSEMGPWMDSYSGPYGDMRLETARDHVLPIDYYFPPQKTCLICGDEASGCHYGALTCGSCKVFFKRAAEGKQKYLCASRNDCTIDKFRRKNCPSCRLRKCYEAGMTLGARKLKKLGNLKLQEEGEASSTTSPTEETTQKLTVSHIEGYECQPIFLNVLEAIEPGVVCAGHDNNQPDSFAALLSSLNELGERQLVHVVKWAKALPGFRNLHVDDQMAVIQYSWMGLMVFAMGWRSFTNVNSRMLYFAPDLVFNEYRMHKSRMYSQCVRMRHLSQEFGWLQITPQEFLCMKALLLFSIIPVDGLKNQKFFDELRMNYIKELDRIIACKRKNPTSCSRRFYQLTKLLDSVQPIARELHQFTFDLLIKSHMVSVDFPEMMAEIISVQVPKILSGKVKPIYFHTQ
Procedure, shortened: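 In this cell-based reporter screen, compounds were tested in concentration series against R1881-activated HEK293 cells expressing beta-lactamase under UAS control; after 16 h at 37C, FRET substrate was added and fluorescence read 2 h later.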

[6] = target: Androgen receptor (Homo sapiens) (UniProt P10275); test: qHTS assay to identify small molecule agonists of the androgen receptor (AR) signaling pathway (AID 743036; active means well fitted activation curve with a large enough effect in the signal ratio in the repeat runs, with a control signal flat, not every such curve was filed as active; inconclusive means weak or mixed curves, or effect the other way; inactive means no such curve, though single readings can be large or run the other way; the % refers to the signal ratio)
Procedure, shortened: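 In this Tox21 qHTS, 2,000 HEK293 AR-bla cells per well were incubated with compounds for 16 h at 37C and 5% CO2. Fluorescence intensity was recorded 2 h after adding LiveBLAzer B/G FRET substrate at room temperature.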

[7] = target: Androgen receptor (Homo sapiens) (UniProt P10275); test: qHTS assay to identify small molecule agonists of the androgen receptor (AR) signaling pathway using the MDA cell line (AID 743040; further: nearly all actives have a fitted effect of over 20% in size)
Procedure, shortened: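 Luciferase agonist assay: 16 h compound exposure at 37C without CO2 in MDA-kb2 AR-luc cells, whose MMTV promoter responds to both AR and GR. Luminescence measured after 30 min room-temperature incubation with ONE-Glo.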

[8] = qHTS assay to identify small molecule antagonists of the androgen receptor (AR) signaling pathway using the MDA cell line - cell viability counter screen (AID 743041; further: nearly all actives have a fitted effect of over 45% in size; further: potency means the concentration at half of the fitted maximal effect)
Procedure, shortened: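 Viability read by CellTiter-Fluor fluorescence in the same wells as the antagonist screen, added after 15.5 h of a 16 h, 37C exposure. Human breast carcinoma MDA-kb2 AR-luc cells, compounds co-dosed with agonist R1881.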

[9] = target: Androgen receptor (Homo sapiens) (UniProt P10275); test: qHTS assay to identify small molecule antagonists of the androgen receptor (AR) signaling pathway using the MDA cell line (AID 743042; further: nearly all actives have a fitted effect of over 55% in size)
Procedure, shortened: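 Antagonist mode: compounds plus R1881 agonist added to MDA-kb2 AR-luc cells, incubated 16 h at 37C. Luciferase reporter luminescence quantified, with multiplexed CellTiter-Fluor readout for cell viability.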

[10] = qHTS assay to identify small molecule antagonists of the thyroid receptor (TR) signaling pathway (AID 743065); further: nearly all actives have a fitted effect of over 55% in size; further: potency means the concentration at half of the fitted maximal effect
Procedure, shortened: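 Antagonism measured as loss of luciferase signal in GH3 cells stably carrying a TRE-luciferase reporter, co-treated with compound and T3 (1 nM final) for 23.5 h at 37 C. Viability was read in the same well by CellTiter-Fluor.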

[11] = tested on: thyroid hormone receptor (rat, GH3 cells); test: qHTS assay to identify small molecule agonists of the thyroid receptor (TR) signaling pathway (AID 743066; calls by dose curve)
[12] = target: Estrogen receptor (Homo sapiens) (UniProt P03372); test: qHTS assay to identify small molecule antagonists of the estrogen receptor alpha (ER-alpha) signaling pathway (AID 743069; active means well fitted curve in the direction sought with a large enough effect in the signal ratio in the repeat runs, not every such curve was filed as active; inconclusive means weak or mixed curves, or effect the other way; inactive means no such curve, though single readings can be large or run the other way; the % refers to the signal ratio; further: potency means the concentration at half of the fitted maximal effect)
Sequence of Estrogen receptor (Homo sapiens) (P03372 whole entry, looked up): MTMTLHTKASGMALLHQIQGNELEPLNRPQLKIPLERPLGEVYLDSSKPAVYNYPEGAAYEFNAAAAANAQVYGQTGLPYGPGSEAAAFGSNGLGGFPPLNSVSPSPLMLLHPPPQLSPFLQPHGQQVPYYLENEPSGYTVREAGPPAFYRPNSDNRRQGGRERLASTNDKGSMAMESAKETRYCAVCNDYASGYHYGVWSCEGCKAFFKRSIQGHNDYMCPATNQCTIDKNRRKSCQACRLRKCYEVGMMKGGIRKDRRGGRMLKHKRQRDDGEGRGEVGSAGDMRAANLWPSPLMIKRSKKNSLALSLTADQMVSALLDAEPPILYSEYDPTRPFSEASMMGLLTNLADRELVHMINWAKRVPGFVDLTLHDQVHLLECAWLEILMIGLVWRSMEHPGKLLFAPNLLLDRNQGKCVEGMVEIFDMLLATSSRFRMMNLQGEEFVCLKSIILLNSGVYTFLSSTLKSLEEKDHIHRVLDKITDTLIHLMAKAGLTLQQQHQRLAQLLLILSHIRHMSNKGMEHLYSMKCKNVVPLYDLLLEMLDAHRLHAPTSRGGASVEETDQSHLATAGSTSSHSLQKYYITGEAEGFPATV
Procedure, shortened: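 Antagonist mode: compounds in DMSO were co-added with 17beta-estradiol to ER-alpha-bla HEK293 cells (2% charcoal-stripped serum) and left 18 h at 37C. Reporter inhibition was measured as FRET fluorescence after 2 h LiveBLAzer substrate at room temperature.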

[13] = qHTS assay to identify small molecule antagonists of the estrogen receptor alpha (ER-alpha) signaling pathway - cell viability counter screen (AID 743074; calls by dose curve;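 further: HEK293 cells carrying ER-alpha-UAS-bla reporter stimulated with 17beta-estradiol; nearly all actives have a fitted effect of over 45% in size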; further: potency means the concentration at half of the fitted maximal effect)
[14] = target: Estrogen receptor (Homo sapiens) (UniProt P03372); test: qHTS assay to identify small molecule agonists of the estrogen receptor alpha (ER-alpha) signaling pathway (AID 743075; calls by dose curve;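 further: HEK293 GripTite cells with ER-alpha and UAS-driven beta-lactamase reporter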; further: potency means the concentration at half of the fitted maximal effect)
[15] = target: Estrogen receptor (Homo sapiens) (UniProt P03372); test: qHTS assay to identify small molecule agonists of the estrogen receptor alpha (ER-alpha) signaling pathway using the BG1 cell line (AID 743079); further: nearly all actives have a fitted effect of over 20% in size; further: potency means the concentration at half of the fitted maximal effect
[16] = qHTS assay to identify small molecule antagonists of the estrogen receptor alpha (ER-alpha) signaling pathway using the BG1 cell line (AID 743080; calls by dose curve;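 further: BG1 cells stimulated with 17beta-estradiol alongside compound; nearly all actives have a fitted effect of over 25% in size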; further: potency means the concentration at half of the fitted maximal effect)
Procedure, shortened: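 Luminescence from a 4×ERE-luciferase reporter in BG1-Luc-4E2 cells served as read-out. Cells, pre-cultured 5 days in stripped-serum phenol-red-free medium, were exposed to compound with 17beta-estradiol co-stimulation for 21.5 h at 37 C.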

[17] = qHTS assay to identify small molecule antagonists of the estrogen receptor alpha (ER-alpha) signaling pathway using the BG1 cell line - cell viability counter screen (AID 743081);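 further: compound given together with 17beta-estradiol as the ER stimulus; nearly all actives have a fitted effect of over 45% in size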; further: potency means the concentration at half of the fitted maximal effect
[18] = target: Aromatase (Homo sapiens) (UniProt P11511); test: qHTS assay to identify aromatase inhibitors (AID 743083); further: nearly all actives have a fitted effect of over 55% in size; further: potency means the concentration at half of the fitted maximal effect
Sequence of Aromatase (Homo sapiens) (P11511 whole entry, looked up): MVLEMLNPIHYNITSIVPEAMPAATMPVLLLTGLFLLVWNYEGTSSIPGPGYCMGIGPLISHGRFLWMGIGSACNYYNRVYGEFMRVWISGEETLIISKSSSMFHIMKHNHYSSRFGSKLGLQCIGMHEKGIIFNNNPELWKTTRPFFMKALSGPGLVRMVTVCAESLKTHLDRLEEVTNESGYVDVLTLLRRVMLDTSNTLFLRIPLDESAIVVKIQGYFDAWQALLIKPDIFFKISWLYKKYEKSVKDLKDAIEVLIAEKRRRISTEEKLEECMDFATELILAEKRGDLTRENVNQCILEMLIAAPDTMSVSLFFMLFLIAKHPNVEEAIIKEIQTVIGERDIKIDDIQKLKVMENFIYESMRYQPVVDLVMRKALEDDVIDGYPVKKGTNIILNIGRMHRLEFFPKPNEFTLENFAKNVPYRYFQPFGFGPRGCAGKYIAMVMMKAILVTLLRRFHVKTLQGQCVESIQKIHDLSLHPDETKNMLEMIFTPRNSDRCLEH

[19] = qHTS assay to identify small molecule antagonists of the androgen receptor (AR) signaling pathway - cell viability counter screen (AID 743033; further: nearly all actives have a fitted effect of over 45% in size; further: potency means the concentration at half of the fitted maximal effect)
[20] = qHTS assay to identify small molecule antagonists of the thyroid receptor (TR) signaling pathway - cell viability counter screen (AID 743064); further: nearly all actives have a fitted effect of over 50% in size; further: potency means the concentration at half of the fitted maximal effect
Procedure, shortened: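 Counter screen for cytotoxicity: compound plus T3 (1 nM final) on GH3.TRE-Luc cells, 23.5 h at 37 °C, then fluorescence viability readout with CellTiter-Fluor.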

Compound	Potency [1]	Potency [2]	Potency [3]	Potency [4]	outcome [5]	outcome [6]	outcome [7]	Potency [8]	outcome [9]	Potency [10]	outcome [11]	Potency [12]	Potency [13]	Potency [14]	Potency [15]	Potency [16]	Potency [17]	Potency [18]	Potency [19]	Potency [20]
Cc1cc(=O)[nH]c(C(C)C)n1	inactive	inactive	inactive	inactive	inactive	inactive	inactive	inactive	inactive	inactive	inactive	inactive	inactive	inactive	inactive	inactive	inactive	inactive		
O=S(=O)(O)CCS	inactive	inactive		inactive				inactive		inactive	inactive	inactive	inactive	inactive	inactive	inactive	inactive	inactive	inactive	inactive
Nc1cc(-c2ccncc2)c[nH]c1=O	inactive	inactive	inactive	inactive	inactive	inactive	inactive	inactive	inactive	inactive	inactive	inactive	inactive	inactive	inactive	inactive	inactive	inactive		inactive
Cc1ccc(C)c(C)c1	inactive	inactive		inactive	inactive	inactive	inactive	inactive	inactive	inactive	inactive	inactive	inactive	inactive	inactive	inactive	inactive	inactive	inactive	
CN(C)c1ccc(C(=N)c2ccc(N(C)C)cc2)cc1	inactive	5.38 µM (active) and 11.7 µM (active)		3.81 µM (active) and 11.7 µM (active)				60.4 µM (active)		7.6 µM (active) and 7.4 µM (active)	inactive	37.4 µM [inconclusive] (active)		inactive			30.3 µM (active) and 14.8 µM (active)		34.2 µM (active) and 37.4 µM (active)	53.8 µM (active) and 26.3 µM (active)
CCCCCCCCCC(=O)O	inactive	inactive		61.2 µM (active) and inactive	inactive	inactive	inactive	inactive	inactive	inactive	inactive		inactive				inactive	inactive	inactive and 55 µM (active)	
O=S(=O)(Oc1ccc(Cl)cc1Cl)c1ccccc1	inactive	inactive		inactive				inactive		inactive	inactive	inactive	inactive	7.9 µM [activator] (active) and 55 µM [activator] (active)	19.7 µM (active) and 30.6 µM (active)		inactive	inactive	inactive	inactive
O=Nc1ccc(O)cc1	inactive	inactive	inactive	inactive	inactive	inactive	inactive	inactive	inactive	inactive	inactive	inactive	inactive	inactive	inactive	inactive	inactive	inactive		
CCCCCCCCC	inactive	inactive		inactive				inactive		inactive	inactive	inactive	inactive	inactive	inactive	inactive	inactive	inactive	inactive	inactive
CC(C)Cc1ccccc1	inactive	inactive	inactive	inactive				inactive		inactive	inactive	inactive	inactive	inactive	inactive	inactive	inactive	inactive		
CC1Cc2ccccc2N1NC(=O)c1ccc(Cl)c(S(N)(=O)=O)c1 (stereo not given)	inactive	inactive	inactive	inactive				inactive		inactive	inactive	inactive	inactive	inactive	inactive	inactive	inactive	inactive		inactive
CC(=O)[C@@]1(O)CC[C@H]2[C@@H]3CCC4=CC(=O)CC[C@]4(C)[C@H]3CC[C@@]21C	inactive			24.3 µM (active)				inactive					inactive				inactive			
S=c1nc[nH]c2nc[nH]c12	inactive	23.7 µM (active)		inactive				inactive		inactive	inactive			inactive	inactive		inactive	inactive	5.36 µM (active)	inactive
CC(=O)CCc1ccccc1	inactive	inactive		inactive				inactive		inactive	inactive		inactive				inactive	inactive		inactive
CCCCCC/C=C/CCCCCCCC(=O)O	inactive	inactive		inactive				inactive				inactive	inactive	inactive	30.7 µM (active) and inactive	inactive	inactive	inactive	inactive	
Oc1c(Cl)cc(Cl)c(Cl)c1Cl	inactive	67.1 µM (active)						inactive		47.5 µM (active) and 30.6 µM (active)	inactive	34 µM [inconclusive] (active)	53.8 µM (active)	inactive		inactive and 68.6 µM (active)	inactive	inactive		
CC1=C(/C=C/C(C)=C/C=C/C(C)=C/CO)C(C)(C)CCC1	inactive	28.8 µM (active)		43.8 µM (active) and 25.7 µM (active)				inactive			inactive	inactive	inactive	8.49 µM [inconclusive] (active) and inactive	944 nM (active) and inactive	15 µM (active) and 7.79 µM (active) and inactive	inactive	inactive and 28.8 µM (active)	inactive	inactive
COC(=O)Nc1nc2ccc(Sc3ccccc3)cc2[nH]1	inactive	403 nM (active) and 217 nM (active)		403 nM (active) and 386 nM (active)				inactive		202 nM (active) and 217 nM (active)	inactive		inactive				inactive	inactive	inactive	202 nM (active)
C=C(C)C(=O)OCCC[Si](OC)(OC)OC		inactive		inactive				inactive		inactive	inactive	inactive	inactive	inactive	inactive	inactive	inactive	inactive	inactive	
COC(=O)c1ccc(C(=O)OC)cc1	inactive	inactive		inactive				inactive		inactive	inactive	inactive	inactive	inactive	inactive	inactive	inactive	inactive	inactive	
O=C(c1ccc(O)cc1)c1ccc(O)cc1O	inactive	inactive						inactive		inactive	inactive		inactive	11.1 µM [inconclusive] (active) and 21.9 µM [inconclusive] (active)	5.5 µM (active) and 9.69 µM (active)	inactive	inactive	inactive	inactive	inactive
Nc1nc2ncc(CNc3ccc(C(=O)N[C@@H](CCC(=O)O)C(=O)O)cc3)nc2c(=O)[nH]1	inactive	inactive		inactive	inactive	inactive	inactive	inactive	inactive				inactive				inactive	inactive		
CCCCC(CC)COC(=O)CCCCCCCC(=O)OCC(CC)CCCC (stereo not given)	inactive	inactive		inactive				inactive		inactive	inactive		inactive				inactive			
